A short description of assay [1]: qHTS assay for small molecule activators of the p53 signaling pathway (AID 651743; active means well fitted activation curve with a large enough effect in the signal ratio, not every such curve was filed as active; the % refers to the signal ratio; further: series mostly up to about 92 µM; % of control where 0% means no effect). To be noted: HCT-116 p53RE-bla, beta-lactamase FRET ratio, 16 h; active compounds read high. In outline: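 Read-out is fluorescence intensity from the LiveBLAzer B/G FRET substrate, added for 2 hours at room temperature after HCT-116 p53RE-bla cells had been incubated with compounds for 16 hours at 37 C.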
Background: Quantitative high-throughput screening tests each substance at several concentrations.

Assay [2] in a line: qHTS assay for small molecule disruptors of the mitochondrial membrane potential - 1 hr assay (AID 651754; calls by dose curve; further: potency means the concentration at half of the fitted maximal effect; nearly all actives have a fitted effect of over 35% in size). The method in brief: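 HepG2, 2,000 cells/well, overnight attachment; cpd or DMSO 1 hr, 37C/5% CO2; Mito-MPS dye 30 min, 37C; fluorescence monomer (490/535) and aggregate (540/590).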
Assay [3] is described as follows: qHTS assay for small molecule disruptors of the mitochondrial membrane potential - 5 hr assay (AID 651755; calls by dose curve; further: potency means the concentration at half of the fitted maximal effect; nearly all actives have a fitted effect of over 40% in size). To be noted: JC-1-type ratio dye. In outline: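 HepG2, 2,000 cells/well, overnight attach; cpd or DMSO 5 hr, 37C/5% CO2; Mito-MPS 30 min 37C; fluor 490/535 + 540/590 nm.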
A short description of assay [4]: qHTS assay for environmental chemicals that activate the Aryl hydrocarbon Receptor (AhR) signaling pathway (AID 651777). Further: % of control where 0% means no effect; nearly all actives have a fitted effect of over 15% in size. To be noted: 1A2-DRE human hepatoma cells, luciferase, 24 h; active compounds read high. The method in brief: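 1A2-DRE human hepatoma reporter line; 1,200 cells/well; cmpd or DMSO 24 h, 37 C/5% CO2; One-Glo 30 min RT; luciferase lum.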
Assay [5] is described as follows: qHTS assay for small molecule agonists of the antioxidant response element (ARE) signaling pathway measured by Nrf2-dependant transcriptional activity - cell viability counter screen (AID 720653; active means well fitted curve in the direction sought with a large enough effect in the repeat runs; an effect the other way counts as inactive or inconclusive; further: on the % scale 0 is the no-effect control and ±100 the full control effect). To be noted: ARE-bla HepG2 viability, CellTiter-Glo ATP luminescence, 16 h; max response: active compounds read low. In outline: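 Cytotoxicity counter screen: intracellular ATP quantified by CellTiter-Glo luminescence in the same ARE-bla HepG2 plates, after 16 h compound exposure and a 2 h beta-lactamase substrate step.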

Assay [6] is described as follows: qHTS assay for cell viability of HEK293 cells (AID 743288). Further: on the % scale 0 is the no-effect control and ±100 the full control effect; nearly all actives have a fitted effect of over 50% in size. To be noted: ATP luminescence (CellTiter-Glo), 18 h; max response: active compounds read low. The method in brief:
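Luminescent ATP quantitation served as the viability read-out. Cells (parental HEK293, 2,000/well) received compounds after at least 5 h at 37 C and were exposed for 18 h before a 30 min room-temperature reagent step.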

Several values for one entry are separate records, joined by “and”; a condition that tells them apart may be missing. Identical values can stand only once. Results filed as inconclusive are left out. Values without a mark were called inactive. Activity calls are given as the source filed them. Unless noted, the call rests on the fitted dose curve; in most records, active means well fitted curve in the direction sought with a large enough effect; inconclusive means small, poorly fitted or top-dose-only effect, or another doubt; inactive means no such curve, though single readings can be large; an effect the other way counts as inactive or inconclusive.

As for `Nc1ccc(N)c([N+](=O)[O-])c1`, the activation in assay [1] is -0.975% and -0.0594%; in assay [4], 3.75%. Besides, the Potency in assay [2] and in assay [3] was 29.8 µM (active) each time. Further, the max response in assay [5] is -19.5% and -28.1%; in assay [6], -1.33% and -23.7%.

For the origin of these results see PubChem BioAssay (NCATS).
